23 compounds from PubChem BioAssay (NCATS) can be followed below.

Assay [1] is described as follows: qHTS to identify inhibitors of the type 1 interferon - major histocompatibility complex class I in skeletal muscle: primary screen against the NCATS Mechanism Interrogation Plate v5.0 (MIPE) Libary (AID 1347411). Further: nearly all actives have a fitted effect of over 65% in size. Further: potency means the concentration at half of the fitted maximal effect.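 On activity change, negative = inhibition: plate controls were vehicle for no effect and reference inhibitor for full effect.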 The method, boiled down:
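IFN-beta-driven (4 ng/ml) HLA-B-HiBit expression in CRISPR-tagged C25cl48 myoblasts; compounds 11-pt, 1:3, max 46 uM, 24 hr exposure; lytic NanoLuc complementation luminescence.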
Background: In qHTS, concentration-response curves come from the screen itself.

Assay [2] concerns the target Calcium and integrin-binding protein 1 (Homo sapiens) (UniProt Q99828). Put plainly: Primary qHTS for Identification of Calcium Integrin Binding Protein 1 (CIB1) Competitor (AID 1508620).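 Further: GST tagged CIB1 binding a fluorescein labelled alphaIIb integrin peptide tracer; top concentration of the series differs between compounds; on the % scale 0 is the no-effect control and ±100 the full control effect.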 In short, it runs like this: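 Fluorescence polarization competition: CIB1-GST (1 uM final) preincubated with compound 15 min at room temperature, then FITC-labeled alphaIIb peptide (100 nM final) added for another 15 min. Polarization read at Ex 480/Em 540.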

Assay [3] is described as follows: Primary qHTS for small molecule stabilizers of the endoplasmic reticulum resident proteome: Secreted ER Calcium Modulated Protein (SERCaMP) assay (AID 1508630). Further: on the % scale 0 is the no-effect control and ±100 the full control effect. The method, boiled down: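 The SH-SY5Y reporter protocol was run at 3 concentrations up to 38.3 uM (primary) or 11 concentrations (follow-up): 16 h compound, 100 nM thapsigargin for 4 h, then extracellular luciferase luminescence.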

Assay [4] has as its target Cytochrome P450 2D6 (Homo sapiens) (UniProt P10635). Put plainly: Cytochrome P450 family 2 subfamily D member 6 (CYP2D6) small molecule antagonists: luciferase biochemical (cell-free) qHTS assay (AID 1645840; active means well fitted curve in the direction sought with a large enough effect in the repeat runs; an effect the other way counts as inactive or inconclusive; further: nearly all actives have a fitted effect of over 55% in size; further: potency means the concentration at half of the fitted maximal effect; on activity change, negative = inhibition: on the % scale 0 is the no-effect control and ±100 the full control effect). In short, it runs like this: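 P450-Glo CYP2D6 system: proluciferin substrate converted by enzyme to luciferin, read by luminescence proportional to activity. Enzyme-substrate mix with compound 10 min at room temperature, then NADPH regeneration 1 h before detection reagent.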

The target of assay [5] is Cytochrome P450 2C9 (Homo sapiens) (UniProt P11712). Put plainly: Cytochrome P450 family 2 subfamily C member 9 (CYP2C9) small molecule antagonists: luciferase biochemical (cell-free) qHTS assay (AID 1645842; active means well fitted curve in the direction sought with a large enough effect in the repeat runs; an effect the other way counts as inactive or inconclusive; further: nearly all actives have a fitted effect of over 55% in size; further: potency means the concentration at half of the fitted maximal effect). In short, it runs like this:
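P450-Glo CYP2C9 system: proluciferin substrate with enzyme in mix containing 0.4% BSA, 10 min at room temperature, then NADPH regeneration solution added and incubated 1 h at 37C. Detection reagent stopped reaction; luminescence read after 20 min as RLU.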

A short description of assay [6]: Primary qHTS for inhibitors of nuclear receptor binding SET domain protein 2 (NSD2) in an isogenic RCH-ACV NSD2 p.E1099K mutant (9B) (AID 1645876). Further: nearly all actives have a fitted effect of over 70% in size. Further: potency means the concentration at half of the fitted maximal effect.
The nature of assay [7]: Primary qHTS for inhibitors of nuclear receptor binding SET domain protein 2 (NSD2) in an RCH-ACV wild type WT cells (2C) (AID 1645877). Further: nearly all actives have a fitted effect of over 70% in size. Further: potency means the concentration at half of the fitted maximal effect.
Assay [8] can be described thus: qHTS to identify inhibitors of the type 1 interferon - major histocompatibility complex class I in skeletal muscle: primary screen against the NCATS Pharmaceutical Collection (AID 1347407).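 Further: luminescence of HiBiT knocked into endogenous HLA-B as interferon-induced MHC class I level; on the % scale 0 is the no-effect control and ±100 the full control effect.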 The method, boiled down: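 Cells were seeded with 4 ng/ml IFN-beta, incubated 1 h, then dosed with compounds over eight 1:5 steps up to 46 uM final. After 24 h at 37 C, HiBiT lytic reagent was added and luminescence read after 10 min lysis in the dark.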

Assay [9] concerns the target Protein phosphatase 1D (Homo sapiens) (UniProt O15297). The assay is described as follows: RapidFire Mass Spectrometry qHTS Assay for Modulators of WT P53-Induced Phosphatase 1 (WIP1) (AID 1347424).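 Further: amount of dephosphorylated VEPPL-S-QETFS peptide product formed by WIP1; plate controls were DMSO wells for no effect and GSK830371 inhibitor control at 10 µM for full effect.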 In short, it runs like this:
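Mass-spectrometric measurement of dephosphorylated peptide after a 5 min room-temperature reaction of 10 nM WIP1 with 2 uM phosphopeptide, following 1 h compound preincubation in 30 mM MgCl2 buffer.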

The target is the same in assay [10]. The assay is described as follows: Rhodamine-PBP qHTS Assay for Modulators of WT P53-Induced Phosphatase 1 (WIP1) (AID 1347425). Further: % of control where 0% means no effect. In short, it runs like this: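 Steps: enzyme with Rh-PBP sensor and compounds, room-temperature incubation of 1 hr, baseline read, addition of VEPPL-pS-QETFS (10 uM final), kinetic fluorescence reads at 525/598 nm. Activity equals final minus baseline signal.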

Assay [11] in a line: A High-Content qHTS Against Drug Library for the Identification of Small Molecules that Inhibit DYT1 Early Onset Primary Dystonia-Associated Cell Pathology (AID 1645839; calls by dose curve). In short, it runs like this:
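Induced EGFP-delE TorsinA cells are imaged after 48 h of compound treatment. Punctate fusion-protein distribution gives the %pathology value, while nuclei counts flag toxicity. Wild-type EGFP-hTOR1A cells define the normal pattern.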

Assay [12] has as its target Calcium and integrin-binding protein 1 (Homo sapiens) (UniProt Q99828). The assay is described as follows: Confirmatory qHTS for Identification of Calcium Integrin Binding Protein 1 (CIB1) Competitor (AID 1508617). Further: on the % scale 0 is the no-effect control and ±100 the full control effect; nearly all actives have a fitted effect of over 65% in size. The method, boiled down:
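Binding competition between test compounds and fluorescent alphaIIb peptide for 1 uM CIB1-GST is monitored by FP at 480/540 nm. Final compound range is up to 114 uM; unlabeled peptide serves as reference competitor.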

For assay [13], the target named is Cytochrome P450 3A4 (Homo sapiens) (UniProt P08684). Put plainly: Cytochrome P450 family 3 subfamily A member 4 (CYP3A4) small molecule antagonists: luciferase qHTS assay (AID 1645841; active means well fitted curve in the direction sought with a large enough effect in the repeat runs; an effect the other way counts as inactive or inconclusive; further: nearly all actives have a fitted effect of over 45% in size). In short, it runs like this: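 P450-Glo CYP3A4 enzyme with proluciferin substrate was preincubated with DMSO-dissolved compounds for 10 min at room temperature. NADPH regeneration solution started a 1 h reaction. Detection reagent stopped it, and luminescence was read after 20 min.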
Sequence of Cytochrome P450 3A4 (Homo sapiens) (P08684 whole entry, looked up): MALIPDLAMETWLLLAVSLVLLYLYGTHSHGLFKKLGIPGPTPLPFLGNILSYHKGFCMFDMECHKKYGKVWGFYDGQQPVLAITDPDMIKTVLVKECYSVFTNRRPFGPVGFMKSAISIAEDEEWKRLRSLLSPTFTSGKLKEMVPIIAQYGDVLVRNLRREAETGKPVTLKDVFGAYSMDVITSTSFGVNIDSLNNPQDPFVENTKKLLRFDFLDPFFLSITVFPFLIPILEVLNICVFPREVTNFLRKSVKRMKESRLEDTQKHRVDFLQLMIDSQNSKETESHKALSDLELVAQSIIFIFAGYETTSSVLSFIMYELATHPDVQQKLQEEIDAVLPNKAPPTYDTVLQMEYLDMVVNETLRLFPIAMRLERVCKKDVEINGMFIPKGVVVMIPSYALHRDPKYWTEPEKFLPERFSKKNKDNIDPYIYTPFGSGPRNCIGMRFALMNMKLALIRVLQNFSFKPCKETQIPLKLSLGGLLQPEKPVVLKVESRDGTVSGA

Assay [14] concerns the target Catechol O-methyltransferase (Homo sapiens) (UniProt P21964). Put plainly: Confirmatory Screen for Target Class Profiling of Small Molecule Inhibitors of Methyltransferases (AID 1745852). Particulars: MTase-Glo luminescence, SAH detection, recombinant enzyme; measured here: COMT max response; stronger effect = lower value.
For assay [15], the target named is Guanidinoacetate N-methyltransferase (Homo sapiens) (UniProt Q14353). The assay is described as above. Particulars: activity change, negative = inhibition: at 57.3 µM (top of the series).
Assay [16] concerns the target Nicotinamide N-methyltransferase (Homo sapiens) (UniProt P40261). The assay is described as above. Particulars: MTase-Glo luminescence, SAH detection, recombinant enzyme; measured here: NNMT max response; stronger effect = lower value.

Each structure is given as a SMILES string. Values joined by “and” are separate entries in the source; they are usually repeats but may differ in a detail not shown here. Equal values may be shown once. Results filed as inconclusive are left out. Active and inactive are the calls of the source. Unless noted, the call rests on the fitted dose curve; in most records, active means well fitted curve in the direction sought with a large enough effect; inconclusive means small, poorly fitted or top-dose-only effect, or another doubt; inactive means no such curve, though single readings can be large; an effect the other way counts as inactive or inconclusive.

Sequence of Cytochrome P450 2C9 (Homo sapiens) (P11712 whole entry, looked up): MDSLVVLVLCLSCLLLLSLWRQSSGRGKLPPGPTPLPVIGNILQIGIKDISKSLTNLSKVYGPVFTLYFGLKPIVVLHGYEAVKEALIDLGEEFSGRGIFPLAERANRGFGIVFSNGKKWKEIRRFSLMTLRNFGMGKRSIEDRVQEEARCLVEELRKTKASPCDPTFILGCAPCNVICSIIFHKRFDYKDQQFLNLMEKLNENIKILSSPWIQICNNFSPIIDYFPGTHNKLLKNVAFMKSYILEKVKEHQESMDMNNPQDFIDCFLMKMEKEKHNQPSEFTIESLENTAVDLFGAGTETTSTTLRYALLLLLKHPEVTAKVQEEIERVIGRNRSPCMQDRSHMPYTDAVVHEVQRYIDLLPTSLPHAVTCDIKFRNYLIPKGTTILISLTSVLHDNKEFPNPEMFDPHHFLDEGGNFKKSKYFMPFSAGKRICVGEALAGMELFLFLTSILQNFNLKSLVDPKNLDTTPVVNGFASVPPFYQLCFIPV
Sequence of Calcium and integrin-binding protein 1 (Homo sapiens) (Q99828 whole entry, looked up): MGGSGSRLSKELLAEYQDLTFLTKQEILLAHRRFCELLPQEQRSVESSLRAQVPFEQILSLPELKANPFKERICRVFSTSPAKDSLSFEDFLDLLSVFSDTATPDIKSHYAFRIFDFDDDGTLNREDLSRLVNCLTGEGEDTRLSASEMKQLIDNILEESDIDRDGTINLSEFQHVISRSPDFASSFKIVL
Sequence of Cytochrome P450 2D6 (Homo sapiens) (P10635 whole entry, looked up): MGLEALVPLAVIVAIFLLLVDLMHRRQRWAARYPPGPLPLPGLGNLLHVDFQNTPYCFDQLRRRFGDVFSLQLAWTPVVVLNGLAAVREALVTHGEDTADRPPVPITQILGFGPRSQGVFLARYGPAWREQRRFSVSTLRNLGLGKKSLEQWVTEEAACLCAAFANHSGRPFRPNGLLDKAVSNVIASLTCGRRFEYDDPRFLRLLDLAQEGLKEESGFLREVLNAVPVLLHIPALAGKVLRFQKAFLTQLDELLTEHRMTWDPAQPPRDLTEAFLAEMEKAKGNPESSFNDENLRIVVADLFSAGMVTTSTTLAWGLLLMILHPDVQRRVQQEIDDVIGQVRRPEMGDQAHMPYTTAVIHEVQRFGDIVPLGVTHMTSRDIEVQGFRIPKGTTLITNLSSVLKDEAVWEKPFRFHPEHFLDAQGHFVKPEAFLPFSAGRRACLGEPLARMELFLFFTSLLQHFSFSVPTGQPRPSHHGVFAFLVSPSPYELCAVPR
Sequence of Protein phosphatase 1D (Homo sapiens) (O15297 whole entry, looked up): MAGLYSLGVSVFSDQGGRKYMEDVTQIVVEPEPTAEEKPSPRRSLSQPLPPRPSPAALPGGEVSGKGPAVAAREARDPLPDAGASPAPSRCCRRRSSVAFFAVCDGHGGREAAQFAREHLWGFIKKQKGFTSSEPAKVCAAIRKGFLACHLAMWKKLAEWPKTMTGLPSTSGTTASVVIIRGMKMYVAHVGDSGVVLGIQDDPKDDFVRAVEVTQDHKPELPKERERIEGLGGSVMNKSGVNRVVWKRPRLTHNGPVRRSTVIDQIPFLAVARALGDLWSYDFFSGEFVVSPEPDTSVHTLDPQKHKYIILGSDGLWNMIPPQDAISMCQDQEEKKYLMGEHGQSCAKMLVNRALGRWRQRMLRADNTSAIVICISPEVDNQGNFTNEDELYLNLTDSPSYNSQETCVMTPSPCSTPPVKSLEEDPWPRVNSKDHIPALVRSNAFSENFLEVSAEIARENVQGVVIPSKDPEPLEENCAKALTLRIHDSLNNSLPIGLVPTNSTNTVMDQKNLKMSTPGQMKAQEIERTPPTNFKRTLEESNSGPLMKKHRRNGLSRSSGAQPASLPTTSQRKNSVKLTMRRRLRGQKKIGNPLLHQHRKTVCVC
Sequence of Nicotinamide N-methyltransferase (Homo sapiens) (P40261 whole entry, looked up): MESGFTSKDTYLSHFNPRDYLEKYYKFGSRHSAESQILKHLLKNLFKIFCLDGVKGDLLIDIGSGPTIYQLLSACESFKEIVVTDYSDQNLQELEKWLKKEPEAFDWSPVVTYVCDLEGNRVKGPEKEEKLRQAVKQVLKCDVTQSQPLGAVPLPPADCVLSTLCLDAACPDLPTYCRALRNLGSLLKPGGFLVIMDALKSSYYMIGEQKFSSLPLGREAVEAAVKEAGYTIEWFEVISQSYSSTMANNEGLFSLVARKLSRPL
Sequence of Catechol O-methyltransferase (Homo sapiens) (P21964 whole entry, looked up): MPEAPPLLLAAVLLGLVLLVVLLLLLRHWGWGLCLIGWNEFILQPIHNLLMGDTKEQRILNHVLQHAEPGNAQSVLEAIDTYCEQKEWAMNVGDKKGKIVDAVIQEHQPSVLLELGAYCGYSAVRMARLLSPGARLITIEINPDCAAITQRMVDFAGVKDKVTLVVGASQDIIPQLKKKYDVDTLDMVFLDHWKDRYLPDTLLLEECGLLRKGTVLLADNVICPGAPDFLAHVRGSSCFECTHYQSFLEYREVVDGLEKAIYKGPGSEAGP

Take `O=C(Nc1ccc(Oc2ccnc3[nH]ccc23)c(F)c1)c1cccn(-c2ccc(F)cc2)c1=O`: the Potency result in assay [1], in assay [2] and in assay [4] was “inactive” throughout. For the same compound, in assay [3], the outcome was “inactive”. The values for the Potency in assay [5] and in [6] were 1.9 µM (active) and 16.6 µM (active), respectively.
As to `C=CC(=O)Nc1ccc2ncnc(Nc3ccc(OCc4cccc(F)c4)c(Cl)c3)c2c1`, the Potency was 10.4 µM (active) in assay [1]; 3.38 µM (active) in assay [5]; 7.28 µM (active) and 5.9 µM (active) in assay [6]; 8.17 µM (active) and 4.68 µM (active) in [7]. In addition, the Potency entry in assay [2] and in assay [4] was “inactive” in each case. The outcome in assay [3] was “inactive”.
For the compound `CCn1c(=O)c2c(nc(C=Cc3ccc(OC)c(OC)c3)n2C)n(CC)c1=O`, the outcome in assay [8], in [10], in [3] and in assay [11] was “inactive” throughout. In addition, the Potency result in assay [9], in assay [2], in assay [4], in assay [6] and in [7] was “inactive” each time.
Take `CN(C)CCN1C(=O)c2cccc3cc(N)cc(c23)C1=O`: the Potency was 10.4 µM (active) in [1], 5.25 µM (active) in assay [6] and 4.17 µM (active) in [7]. In addition, the Potency entry in assay [12] was “inactive”. Moreover, the outcome in assay [3] was “inactive”.
In the case of `O=c1ccn([C@@H]2O[C@H](CO)[C@H](O)[C@@H]2F)c(=O)[nH]1`, the Potency entry in assay [1] and in assay [2] was “inactive” throughout. For the same compound, the outcome in assay [3] was “inactive”.
Consider `COc1ccc(Nc2nccc(NCCO)n2)cc1`, for which the Potency result in [1] and in assay [2] was “inactive” throughout. Moreover, the outcome in [3] was “inactive”.
`Cc1ccccc1C(=O)Nc1ccc(C(=O)N2CCCC(O)c3cc(Cl)ccc32)c(C)c1` (stereo unspecified): the outcome in [8], in [10] and in [3] was “inactive” throughout. Further, the Potency entry in [1], in [9] and in assay [2] was “inactive” each time. The Potency in assay [5] was 27.5 µM (active); in assay [6], 13.3 µM (active); in [7], 15 µM (active).
On to `CC1(C)O[C@@H]2C[C@H]3[C@@H]4CCC5=CC(=O)C=C[C@]5(C)[C@@H]4[C@@H](O)C[C@]3(C)[C@]2(C(=O)CO)O1`, for which the outcome in [8], in assay [10], in assay [3] and in assay [11] was “inactive” throughout. The Potency result in [9], in [2], in assay [4] and in assay [6] was “inactive” throughout.
As to `Nc1ccn(C2CO[C@H](CO)O2)c(=O)n1` (stereo partly specified), the outcome in assay [8], in [10] and in assay [11] was “inactive” in each case. Moreover, the Potency result in assay [1], in assay [9], in [4], in [13] and in assay [5] was “inactive” in each case.
Regarding `CCCCCCCCCCCC(CC1OC(=O)C1CCCCCC)OC(=O)C(CC(C)C)NC=O` (stereo unspecified), the Potency result in assay [1] and in [2] was “inactive” throughout.
As to `Cn1cc(CNCC2CCN(c3ncc(C(=O)NO)cn3)CC2)c2ccccc21`, the Potency in [1] was 0.117 µM (active); in [4], 3.38 µM (active); in [6], 0.742 µM (active); in assay [7], 0.742 µM (active). The Potency result in [2] and in assay [5] was “inactive” throughout. Besides, the outcome in assay [3] is “inactive”.
For `COC(=O)C1C2CC3c4[nH]c5cc(OC)ccc5c4CCN3CC2CC(OC(=O)c2cc(OC)c(OC)c(OC)c2)C1OC` (stereo unspecified), the Potency result in assay [1] and in [2] was “inactive” each time. Moreover, the outcome in assay [3] is “inactive”.
For the compound `CCCCC(=O)O[C@]1(C(=O)CO)[C@@H](C)C[C@H]2[C@@H]3CCC4=CC(=O)C=C[C@]4(C)[C@@]3(F)[C@@H](O)C[C@@]21C`, the Potency entry in assay [1], in assay [9], in assay [2] and in assay [6] was “inactive” in each case. Moreover, the outcome in assay [10], in assay [3] and in assay [11] was “inactive” in each case. Further, the Potency was 15.5 µM (active) in assay [5]; 8.4 nM (active) and 33.2 nM (active) in assay [7].
With `O=C1c2cccc(O)c2C(=O)c2c(O)cc(CO)cc21`, the Potency entry in [1], in assay [12], in assay [6] and in [7] was “inactive” each time. The outcome in [3] is “inactive”.
With `c1ccc2c(Oc3nc(Nc4ccc(N5CCOCC5)cc4)c4ncn(C5CCCCC5)c4n3)cccc2c1`, the Potency entry in assay [1], in assay [2], in assay [4], in assay [6] and in assay [7] was “inactive” each time. Moreover, in assay [3], the outcome is “inactive”. Moreover, the Potency in [5] is 4.77 µM (active). For the same compound, the activity in [14] was 0.484%; in assay [16], -22.9%. Also, the activity change, negative = inhibition in [15] is -1.84%.
`COc1cc2ncnc(Nc3cccc(Br)c3)c2cc1OC`: the Potency in [1] is 10.4 µM (active). Besides, the Potency result in assay [2] is “inactive”. Also, the outcome in assay [3] was “inactive”.
With `N[C@H]1CN(c2c(F)cc3c(=O)c(C(=O)O)cn(C4C[C@@H]4F)c3c2Cl)CC12CC2` (stereo partly specified), the outcome in assay [8], in assay [10], in [3] and in assay [11] was “inactive” throughout. For the same compound, the Potency result in assay [9], in assay [2], in assay [4] and in assay [5] was “inactive” throughout.
Turning to `NC(=O)c1cccc(-c2cccc(OC(=O)NC3CCCCC3)c2)c1`, the Potency entry in assay [1], in [2], in [4], in assay [5], in assay [6] and in [7] was “inactive” in each case. Further, the outcome in assay [3] is “inactive”.
As to `Cc1cn([C@@H]2O[C@H](CO)[C@@H](O)[C@H]2F)c(=O)[nH]c1=O`, the outcome in [8], in assay [10] and in [11] was “inactive” throughout. Moreover, the Potency result in assay [9], in assay [2], in [4], in assay [5], in assay [6] and in assay [7] was “inactive” throughout.
On to `COc1cc(OC)c(NC(=O)Nc2cc(C)on2)cc1Cl`, for which the Potency entry in assay [1] and in assay [2] was “inactive” in each case. The outcome in assay [3] was “inactive”.
As for `COc1cc(C(C)C)c(Oc2cnc(NC(CO)CO)nc2N)cc1I`, the Potency entry in assay [1], in assay [2], in [6] and in [7] was “inactive” each time. Besides, the outcome in [3] was “inactive”. Further, the Potency in assay [4] is 19 µM (active); in assay [5], 12 µM (active).
Take `CCc1nc(-c2cccc(C)c2)c(-c2ccnc(NC(=O)c3ccccc3)c2)s1`: the Potency result in [1], in assay [2] and in assay [4] was “inactive” in each case. Moreover, the outcome in assay [3] is “inactive”. Also, the results for the Potency in [5], in [6] and in assay [7] were 2.68 µM (active), 20.5 µM (active) and 16.3 µM (active), respectively.
As to `O=C1NC(O)CCN1[C@@H]1O[C@H](CO)[C@H](O)[C@H]1O` (stereo partly specified), the Potency entry in assay [1], in [2], in assay [4], in assay [13], in assay [5] and in assay [6] was “inactive” each time. For the same compound, in [7], the Potency result was “inactive”. Moreover, the outcome in assay [3] was “inactive”.
